Consider 103 compounds from PubChem BioAssay AID1259343 (VanderVen Lab, College of Veterinary Medicine, Cornell …, 2017).

Structures are written as SMILES. In all, about 6,200 compounds went through this assay and about 2,900 (47%) were called active. So high a share suggests a set chosen from earlier hits. The list shows a part of the results. Unmarked numbers belong to inactive results. Rule as the data show it: active = inhibition above about 50%; inactive = the rest.

The nature of the assay: Mycobacterium tuberculosis growth inhibition, primary screen (AID 1259343). The following applies: inhibition: at 10 µM, active compounds read high; outcome: 10 uM.
For `CCc1ccc(CN(C)C(=O)c2cc(COc3ccc(-n4cncn4)cc3)on2)cc1`, the inhibition (as a rule, the change of the read-out against control, counted positive when it falls) was 36.7%.

As to `O=C(COc1ccccc1)N1CCc2ccc(O)cc2C1`, the inhibition was 68.5% (active).

Take `COc1cc(NC(=O)CN2CCC(n3ccnc3)C2)ccc1Cl` (stereo not drawn): the inhibition is 85.6% (active).

As to `N#Cc1ccc(OS(=O)(=O)c2ccc(F)cc2)cc1`, the inhibition was 29.4%.

Regarding `S=C(NN=C1CC2CC=CC12)NC1CCCCC1` (stereo not drawn), the inhibition is 1.05%.

As for `Cc1c(Cl)cccc1Nc1ccccc1C(=O)O`, the inhibition was 101% (active).

In the case of `COc1ccc(C(N)c2csc(Nc3cc(Oc4ccccc4)ncn3)n2)cc1` (stereo not drawn), the inhibition is 58.8% (active).

For `CC(C)CCn1c(SCC(=O)NC(C)(C)C)nc2cc(Cl)ccc2c1=O`, the inhibition is 88.4% (active).

Turning to `Cc1ccc(CS(=O)(=O)Cc2csc(CCC(C)C)n2)cc1`, the inhibition is 96% (active).

For `C=CCSc1nnc(-c2cc(Br)ccc2N)c(=O)[nH]1`, the inhibition is 76.5% (active).

Take `CCc1c(C)nc(-n2nc(C)cc2NC(=O)c2cc3ccccc3o2)[nH]c1=O`: the inhibition was -38.5%.

Turning to `Cc1ccc(Cn2nc(-c3ccccc3)ccc2=O)cc1`, the inhibition is 70.6% (active).

For `N#Cc1ccc(CSc2ncccn2)cc1`, the inhibition was -28.1%.

Consider `Fc1ccccc1Nc1nc(COc2cccc(Cl)c2)cs1`, for which the inhibition was 75.5% (active).

As for `O=[N+]([O-])c1ccc(C=NN(c2ccccc2)c2ccccc2)o1`, the inhibition was 47.1%.

Take `CCCc1nc2oc3cc(OC)ccc3c(=O)c2c(=O)n1CCc1ccccc1`: the inhibition is 4.8%.

Turning to `O=S(=O)(c1ccc(F)c(F)c1)N1CCN(c2ccc(O)cc2)CC1`, the inhibition was 56.7% (active).

With `Cc1ccc(Cn2nnc3c(SCC(=O)OCc4ccccc4)ncnc32)cc1`, the inhibition is 84.7% (active).

Consider `Cc1ccc2c(c1)C1CN(C)CCC1N2C(=O)NCC1CCCC1` (stereo not drawn), for which the inhibition was 45.5%.

For `Cc1ccc(Cl)c2sc(N3CCNCC3)nc12`, the inhibition was 100% (active).

Consider `Cc1ccc(Sc2ccccc2N2CCNCC2)c(C)c1`, for which the inhibition was 83.7% (active).

As for `Cn1cccc1C1CCCCCN1C(=O)c1ccc(NC2CC2)nc1` (stereo not drawn), the inhibition is -11.4%.

Take `CC1(C)CC(C=Cc2cccs2)=Nc2ccccc2S1`: the inhibition is -37.6%.

As to `Cc1cc(=O)[nH]c(-n2nc(C3CC3)cc2NC(=O)c2cc3ccccc3o2)n1`, the inhibition is -20.2%.

As for `O=C1NC(c2sc3ccccc3c2Cl)Nc2ccccc21` (stereo not drawn), the inhibition is 28.9%.

`O=C1OC(c2ccccc2)OC(=O)C1=Cc1ccc(OCc2ccc3c(c2)OCO3)cc1` (stereo not drawn): the inhibition is 84.2% (active).

As for `c1ccc(CCCCc2nn3c(C4CC4)nnc3s2)cc1`, the inhibition was 34.8%.

For the compound `C=CCOc1ccccc1CN(C(=O)CCl)c1ccc2c(c1)OCCO2`, the inhibition is 37.2%.

With `Nc1cc(S(=O)(=O)N2CCCCC2)ccc1Oc1ccc(Cl)cc1`, the inhibition is 16.6%.

Regarding `Cc1csc(C(C#N)C(=O)CSc2nnc(NC3CC3)s2)n1` (stereo not drawn), the inhibition was 28.8%.

Turning to `CNC(=O)NC(=O)C(C)Sc1nnc(Nc2ccc(C)cc2)s1` (stereo not drawn), the inhibition is 54.2% (active).

Take `C=C(C)COc1cccc(C(=O)NCc2noc(C3CCCC3)n2)c1`: the inhibition was 38.4%.

Turning to `Cc1ccc2c(c1)CCCN2C(=O)/C=C/c1ccco1`, the inhibition is 44.5%.

Take `Oc1ccc(-c2nc3c4cnn(-c5ccccc5Cl)c4ncn3n2)cc1`: the inhibition is 44.1%.

On to `CC(C)NC(=O)CCC1CCCCC1`, for which the inhibition is 103% (active).

Take `Cc1oc(=O)oc1CN1CCN(c2cc3c(cc2F)c(=O)c(C(=O)O)c2n3C(C)S2)CC1` (stereo not drawn): the inhibition was 96.9% (active).

As to `CCN(CC(C)C#N)C(=O)Nc1ccc(-c2csnn2)cc1` (stereo not drawn), the inhibition was 80.5% (active).

Turning to `O=c1[nH]c(=S)[nH]c2nc(-c3cccs3)cc(C(F)(F)F)c12`, the inhibition is 34.4%.

Regarding `CN1CCC(=C2c3ccccc3Sc3ccccc32)CC1`, the inhibition is 60.1% (active).

Turning to `CCc1c(C)nc(-n2nc(C)cc2NC(=O)/C=C/c2ccc(OC)c(OC)c2)[nH]c1=O`, the inhibition was 99.3% (active).

For `C=CCn1c2ccc(Br)cc2c2nc3ccccc3nc21`, the inhibition was -22.9%.

Turning to `CN(Cc1nc2scc(-c3ccco3)c2c(=O)[nH]1)C1CCCCC1`, the inhibition is -6.13%.

For the compound `N#Cc1c(Cl)cccc1Oc1cccc(C(=O)O)c1`, the inhibition was 6.19%.

On to `CN(C)c1cccc(-c2nc3cc(N)ccc3o2)c1`, for which the inhibition is 30.8%.

Regarding `CC(=O)Nc1ccc(OCc2ccc(Br)cc2F)cc1`, the inhibition is 62.5% (active).

`Cc1cc(Br)ccc1NC(=O)c1ccc([N+](=O)[O-])o1`: the inhibition was 38.1%.

With `Cc1cnn(C2CN(c3ccc(S(=O)(=O)C(F)(F)F)cc3)C2)c1`, the inhibition was 84.2% (active).

For the compound `CN1/C(=C/C(=O)Nc2ccc(Cl)cc2)C(C)(C)c2ccccc21`, the inhibition is 1.72%.

Consider `CCc1cc(=O)[nH]c(-n2nc(C)cc2NC(=O)c2ccccc2SC)n1`, for which the inhibition is 99.7% (active).

In the case of `CC1CCc2nc(NC(=O)c3ccc([N+](=O)[O-])s3)sc2C1` (stereo not drawn), the inhibition was 102% (active).

For the compound `Cc1ccc(-c2cc(CNCc3ccco3)no2)c(C)c1`, the inhibition is 27.2%.

On to `N#CC(=C(O)CC12CC3CC(CC(C3)C1)C2)c1nc2ccccc2s1`, for which the inhibition was 21.6%.

In the case of `CC(Cc1n[nH]c(=S)o1)c1ccccc1` (stereo not drawn), the inhibition is 36.9%.

Regarding `CCn1c2ccccc2c2cc(Nc3ccnc(NCCCN4CCOCC4)n3)ccc21`, the inhibition was 53.6% (active).

Take `O=C(NC1(c2ccc(Cl)cc2)CCC1)c1cnsn1`: the inhibition is 60.1% (active).

For the compound `COc1cccc(C2=NN(C(C)=O)C(C(=O)N(CC(C)C)CC(C)C)O2)c1` (stereo not drawn), the inhibition was -4.2%.

As to `CN(C)C(=O)N1CCN(c2cc(-c3ccccc3)c3ccccc3n2)CC1`, the inhibition was 30.6%.

Take `O=[N+]([O-])c1ccc(N2CCN(Cc3c(F)cccc3Cl)CC2)cc1`: the inhibition was 86.5% (active).

As to `CCc1csc(Cn2cc(C(C)c3ccccc3)nn2)n1` (stereo not drawn), the inhibition is -13.5%.

With `Clc1ccc(C2C=C(c3ccc(Br)cc3)Nc3nnnn32)cc1` (stereo not drawn), the inhibition is -26.6%.

Take `O=C(CSc1nnc(Cc2cccs2)n1C1CC1)N1CCOC1=O`: the inhibition is -19.6%.

As for `FC(F)(F)CN1CCC(NCc2ccc(-c3ccccc3Cl)s2)C1` (stereo not drawn), the inhibition is 26.6%.

On to `CCCC(C)C(=O)Nc1ccc(-c2nccs2)cc1` (stereo not drawn), for which the inhibition was 89.9% (active).

In the case of `O=C(OC(C(=O)Nc1cc(Cl)cc(Cl)c1)c1ccccc1)C1=COCCO1` (stereo not drawn), the inhibition is 78.7% (active).

Regarding `Nc1nccnc1C(=O)NCCSCc1ccsc1`, the inhibition was -5.01%.

For the compound `COc1ccc(OCCCCOc2ccccc2)cc1`, the inhibition is 27.8%.

Consider `O=C(NCc1ccc(Cl)cc1)c1c(O)nc2ccccn2c1=O`, for which the inhibition is 25.1%.

Take `Cc1nnc2sc(COc3ccc(Cl)cc3Cl)nn2c1=O`: the inhibition is 78.4% (active).

Turning to `Cc1cnc(C(=O)NCc2ccc3c(c2)OCO3)cn1`, the inhibition was 63.5% (active).

With `CC(C)C(=O)Nc1sc2c(c1-c1nc3ccccc3s1)CCN(C)C2`, the inhibition is 85.9% (active).

With `Cc1cccc(N2CCN(CCNc3cncc(Cl)n3)CC2)c1`, the inhibition is 86.1% (active).

Consider `CC(=O)Nc1ccc(OC/C=C/c2ccccc2)cc1`, for which the inhibition was 87.3% (active).

As to `O=S(=O)(Nc1nc2ccccc2s1)c1ccc(Cl)s1`, the inhibition is 93.7% (active).

With `Cc1nn(-c2ccccc2)c2[nH]cc(C(=O)NCc3ccccc3)c(=O)c12`, the inhibition was 51.6% (active).

With `CC1N(C)c2ccc(C=C(C#N)C#N)cc2C1(C)C` (stereo not drawn), the inhibition is -15.1%.

Turning to `Oc1ccc(N=Nc2ccc3c(c2)OCO3)c2ccccc12`, the inhibition was -28.6%.

Turning to `CCc1ccc(-c2csc(N)n2)s1`, the inhibition was 76.7% (active).

Turning to `Oc1c(Br)cc2oc3c(c2c1C=NCc1ccncc1)CCCC3`, the inhibition was 84% (active).

As for `CN(Cc1ccc(-c2ccc(Cl)cc2)o1)C(=O)CNC(=O)c1ccccc1`, the inhibition is 72.2% (active).

For `O=C(Nc1ncc(SCCN2CCCC2)s1)[C@]1(c2ccc(S(=O)(=O)C3CC3)cc2)C[C@H]1C1CCCCC1`, the inhibition is 17.1%.

For the compound `c1ccc(COc2ccc(OCCCn3cnc4ccccc43)cc2)cc1`, the inhibition is 85.3% (active).

For the compound `COc1ccc(C=Nn2c(-c3ccc(Cl)cc3)csc2=N)cc1`, the inhibition was 60.1% (active).

In the case of `C#CCN(C)C(=O)c1ccc(-c2cccc(C(F)(F)F)c2)s1`, the inhibition is 23.8%.

Regarding `Cc1cc(C(=O)N2CCC(N3CCCC(C(=O)N4CCOCC4)C3)CC2)no1` (stereo not drawn), the inhibition was -0.96%.

On to `CC(C)(C)CC(C)(C)c1ccc(O)c(Cc2ccc(Cl)cc2Cl)c1`, for which the inhibition was 72.6% (active).

`CCC(C)c1ccc(Nc2nc(C)c(C)s2)cc1` (stereo not drawn): the inhibition is 41.7%.

Turning to `COc1ccc(OC)c(-c2nc3ccc(Br)cn3c2NC2CCCCC2)c1`, the inhibition was 10.8%.

As to `CSc1ccccc1NC(CNS(=O)(=O)c1ccccc1)c1ccccc1` (stereo not drawn), the inhibition was -10.3%.

As for `CCCC1=NN(C(C)=O)C(C(=O)NCCCN2CCCCC2C)O1` (stereo not drawn), the inhibition was -9.23%.

Consider `CCOc1cccc(OCc2nc(-c3ccco3)oc2C)c1`, for which the inhibition is 75.2% (active).

Take `O=C(O)c1cnc(/C=C/c2cc(Br)cs2)s1`: the inhibition was -34.7%.

Consider `CC(NC(=O)CC1C=CCC1)c1ccc(C(F)(F)F)cc1` (stereo not drawn), for which the inhibition is 12.8%.

`CCOc1ccc(C2C(c3nc4ccccc4s3)=C(O)C(=O)N2c2cc(C)on2)cc1OC` (stereo not drawn): the inhibition is 46.5%.

Consider `CCc1c(C)nc(-n2nc(C)cc2NC(=O)c2ccc(C(F)(F)F)cc2)[nH]c1=O`, for which the inhibition was 101% (active).

Turning to `CCOC(=O)C(C)Oc1ccc2c(=O)c(Oc3ccc(OCC)cc3)coc2c1` (stereo not drawn), the inhibition was 22.8%.

`Cn1c(=O)c([N+](=O)[O-])c(N2CCN(Cc3cccc4ccccc34)CC2)c2ccccc21`: the inhibition is 59% (active).

`Cc1nc(-c2ccc(CCNC(=O)c3cc(F)cc(F)c3)s2)cs1`: the inhibition is 35.7%.

Take `Cc1csc(CCNC(=O)C2CC2c2ccc(Cl)cc2)n1` (stereo not drawn): the inhibition was 79.1% (active).

For `CC1CCc2c(sc3nc[nH]c(=S)c23)C1` (stereo not drawn), the inhibition was 2.8%.

`O=C1CCC2(CCCO2)CCN1Cc1ccc(C(F)(F)F)nc1` (stereo not drawn): the inhibition is -2.37%.

For the compound `Cc1ccc(C)n1-c1ccsc1C(=O)NC1CCCC1`, the inhibition was 39.9%.

As to `O=c1c2c3c(sc2[nH]c(=S)n1CC1CCCO1)CCCC3` (stereo not drawn), the inhibition is 68.2% (active).

Take `CCc1cc(=O)[nH]c(-n2nc(C)cc2NC(=O)C(c2ccccc2)c2ccccc2)n1`: the inhibition was 100% (active).
